Reference: PubChem BioAssay (NCATS)
Inconclusive results are not listed. Where a call stands in place of a potency, no number is given. Active and inactive are the calls of the source. Calls follow the shape of the dose curve; as a rule, active = well fitted inhibition curve with a large enough effect; inconclusive = small, poorly fitted or top-dose-only effect; inactive = no such curve, though single readings can be large or run the other way.

assay: BET inhibitor-based combinations targeting novel dependencies in MECOM-rearranged (r) AML: HNT-34 cell line (AID 2202234); settings: HNT-34 AML viability, CellTiter-Glo luminescence, 48 h; series mostly up to 46 µM; also: nearly all actives have a fitted effect of over 35% in size
In short: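 Using pin-tool transfer, drugs were added in 11 doses to cells (500/well), incubated 48 hr, and assessed with CellTiter-Glo. Z-AUC is a mean-centring transformation applied separately to each screened line.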
Potency is read from the fitted curve at half-maximal effect.

For Cc1[nH]nc2ncc(C(=O)N3CCC[C@H]3c3ccc(Cl)cc3)cc12, which Potency is on record?
Its Potency is “inactive”.

With CCCCC[C@H](O)/C=C/[C@H]1[C@H](O)CC(=O)[C@@H]1CCCCCCC(=O)O as the compound, how does the Potency read?
Its Potency is 16.6 µM (active).

For COc1ccnc(CS(=O)c2nc3ccc(OC(F)F)cc3[nH]2)c1OC (centres undefined), which Potency is on record?
Its Potency is “inactive”.

Which Potency does the source give for CC(=O)N[C@H]1CSSC[C@@H](C(N)=O)NC(=O)[C@H](C(C)C)NC(=O)[C@H](C)NC(=O)[C@H](Cc2cnc[nH]2)NC1=O here?
The Potency was “inactive”.

With N[C@@H]1CN(c2c(F)cc3c(=O)c(C(=O)O)cn([C@@H]4C[C@@H]4F)c3c2Cl)CC12CC2 as the compound, how does the Potency read?
Its Potency is “inactive”.

For C[C@@H](O[C@H]1OCCN(Cc2n[nH]c(=O)[nH]2)[C@@H]1c1ccc(F)cc1)c1cc(C(F)(F)F)cc(C(F)(F)F)c1, which Potency is on record?
Its Potency is 18.6 µM (active).

With COc1ncc(Nc2ncc(C(C)N3CCN(S(C)(=O)=O)CC3)cc2-c2nc(C)nc(N)n2)cc1F (centres undefined) as the compound, how does the Potency read?
The Potency was “inactive”.

Which Potency does the source give for CC(=O)CC(c1ccccc1)c1c(O)c2ccccc2oc1=O (centres undefined) here?
The Potency was “inactive”.

With Cc1cc(C)c2c(c1)[C@@H](N(Cc1cc(C(F)(F)F)cc(C(F)(F)F)c1)c1nnn(C)n1)CCCN2CC1CCC(C(=O)O)CC1 (some centres undefined) as the compound, how does the Potency read?
The Potency was 18.6 µM (active).

With O=C(O)CNC(=O)c1nc(Cl)c2ccccc2c1O as the compound, how does the Potency read?
The Potency was “inactive”.

With C/C(=N\NC(=O)c1cccc(S(=O)(=O)N2CCOCC2)c1)c1cc(Cl)ccc1O as the compound, how does the Potency read?
The Potency was 2.95 µM (active).

For C#CCN(C)CC1=Cc2ccccc2Oc2ccccc21, which Potency is on record?
Its Potency is “inactive”.

For O=C(Cc1ccccc1)Nc1nnc(CCSCCc2nnc(NC(=O)Cc3ccccc3)s2)s1, which Potency is on record?
Its Potency is “inactive”.

With CS[C@H]1SC[C@@H]2C(=O)N(C)[C@H](C(C)C)C(=O)OC[C@H](NC(=O)c3cnc4ccccc4n3)C(=O)N[C@H](C)C(=O)N(C)[C@H]1C(=O)N(C)[C@H](C(C)C)C(=O)OC[C@H](NC(=O)c1cnc3ccccc3n1)C(=O)N[C@H](C)C(=O)N2C as the compound, how does the Potency read?
The Potency was 0.0066 µM (active).
